# Measurements: PubChem BioAssay (NCATS)
# Results filed as inconclusive are left out. Where a call stands in place of a potency, no number is given. Active and inactive are the calls of the source. Calls come from the whole dose curve; as a rule, active = well fitted curve in the direction sought with a large enough effect; inconclusive = small, poorly fitted or top-dose-only effect, or another doubt; inactive = no such curve, though single readings can be large; an effect the other way counts as inactive or inconclusive.
# How the values were obtained:
# [1] = Quantitative High-Throughput drug screen in 47 multiple myeloma cell lines against the NCATS MIPE library collection: KMM1_JCRB cell viability assay (AID 1918960); note: nearly all actives have a fitted effect of over 30% in size
# Method in brief: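 Viability screen: myeloma cells (500/well) incubated 48 h at 37 °C, humidified 5% CO2, with pinned library compounds; CellTiter-Glo added, luminescence read; DMSO wells set 100%, medium-only wells 0%.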
# [2] = Quantitative High-Throughput drug screen in 47 multiple myeloma cell lines against the NCATS MIPE library collection: JIM3_ECACC cell viability assay (AID 1918963; note: nearly all actives have a fitted effect of over 35% in size)
# Method in brief: (§1)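 Myeloma cells (500 per well) were exposed to MIPE 4.0 compounds by pin transfer and incubated 48 hours at 37C, 5% CO2. Viability was read as ATP by CellTiter-Glo luminescence, normalised to DMSO (100%) and media-only (0%) wells.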
# [3] = Quantitative High-Throughput drug screen in 47 multiple myeloma cell lines against the NCATS MIPE library collection: INA6_PLB cell viability assay (AID 1918965; note: nearly all actives have a fitted effect of over 55% in size)
# Method in brief: (§2)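 CellTiter-Glo ATP luminescence gave viability after 48 h compound treatment at 37C of 500 multiple myeloma cells per well. Normalisation used DMSO-only wells as 100% and media-only wells as 0% viability; primary qHTS of approved and investigational drugs.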
# [4] = Quantitative High-Throughput drug screen in 47 multiple myeloma cell lines against the NCATS MIPE library collection: Karpas25_ECACC cell viability assay (AID 1918968; note: nearly all actives have a fitted effect of over 35% in size)
# Method in brief: (§3)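 Luminescent ATP measurement with CellTiter-Glo gives viability, scaled between DMSO-only wells (100%) and media-only wells (0%). Cells, 500 per well, faced library compounds for 48 hours at 37C.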
# [5] = Quantitative High-Throughput drug screen in 47 multiple myeloma cell lines against the NCATS MIPE library collection: KMS27_JCRB cell viability assay (AID 1918970); note: nearly all actives have a fitted effect of over 30% in size
# Method in brief: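 KMS27_JCRB myeloma cells, 500 per well, exposed 48 h at 37 C, 5% CO2 to MIPE 4.0 compounds. Viability from ATP by CellTiter-Glo luminescence, normalized to DMSO (100%) and medium-only (0%) wells.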
# [6] = Quantitative High-Throughput drug screen in 47 multiple myeloma cell lines against the NCATS MIPE library collection: KMS12BM_JCRB cell viability assay (AID 1918971); note: nearly all actives have a fitted effect of over 35% in size
# Method in brief: as §3
# [7] = Quantitative High-Throughput drug screen in 47 multiple myeloma cell lines against the NCATS MIPE library collection: KMS12PE_JCRB cell viability assay (AID 1918972); note: nearly all actives have a fitted effect of over 30% in size
# Method in brief: as §2
# [8] = Quantitative High-Throughput drug screen in 47 multiple myeloma cell lines against the NCATS MIPE library collection: KMS21BM_JCRB cell viability assay (AID 1918974); settings: ATP luminescence, 48 h; viability: at 45.8 µM (top of the series)
# Method in brief: as §3
# [9] = Quantitative High-Throughput drug screen in 47 multiple myeloma cell lines against the NCATS MIPE library collection: KMS26_JCRB cell viability assay (AID 1918975); note: nearly all actives have a fitted effect of over 45% in size
# Method in brief: as §3
# [10] = Quantitative High-Throughput drug screen in 47 multiple myeloma cell lines against the NCATS MIPE library collection: MMM1_PLB cell viability assay (AID 1918976); note: nearly all actives have a fitted effect of over 35% in size
# Method in brief: (§4)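 ATP-based CellTiter-Glo luminescence after 48 h drug exposure (37 °C, 5% CO2) of 500 myeloma cells per well. DMSO-only wells set 100% viability, media-only wells 0%; MIPE 4.0 library added by pin tool.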
# [11] = Quantitative High-Throughput drug screen in 47 multiple myeloma cell lines against the NCATS MIPE library collection: NCIH929_DSMZ cell viability assay (AID 1918978); note: nearly all actives have a fitted effect of over 35% in size
# Method in brief: as §4
# [12] = Quantitative High-Throughput drug screen in 47 multiple myeloma cell lines against the NCATS MIPE library collection: OCIMY1_PLB cell viability assay (AID 1918979); note: nearly all actives have a fitted effect of over 35% in size
# Method in brief: as §4
# [13] = Quantitative High-Throughput drug screen in 47 multiple myeloma cell lines against the NCATS MIPE library collection: MM1S_ATCC cell viability assay (AID 1918980); note: nearly all actives have a fitted effect of over 45% in size
# Method in brief: as §4
# [14] = Quantitative High-Throughput drug screen in 47 multiple myeloma cell lines against the NCATS MIPE library collection: JJN3_DSMZ cell viability assay (AID 1918966; note: nearly all actives have a fitted effect of over 50% in size)
# Method in brief: as §3
# [15] = Quantitative High-Throughput drug screen in 47 multiple myeloma cell lines against the NCATS MIPE library collection: H1112_PLB cell viability assay (AID 1918967; note: nearly all actives have a fitted effect of over 30% in size)
# Method in brief: as §3
# [16] = Quantitative High-Throughput drug screen in 47 multiple myeloma cell lines against the NCATS MIPE library collection: KMS20_JCRB cell viability assay (AID 1918973); note: nearly all actives have a fitted effect of over 45% in size
# Method in brief: as §3
# [17] = Quantitative High-Throughput drug screen in 47 multiple myeloma cell lines against the NCATS MIPE library collection: MOLP8_DSMZ cell viability assay (AID 1918977); note: nearly all actives have a fitted effect of over 45% in size
# Method in brief: as §4
# [18] = Quantitative High-Throughput drug screen in 47 multiple myeloma cell lines against the NCATS MIPE library collection: JIM1_ECACC cell viability assay (AID 1918964)
# Method in brief: as §3
# [19] = Quantitative High-Throughput drug screen in 47 multiple myeloma cell lines against the NCATS MIPE library collection: KHM11_PLB cell viability assay (AID 1918962); note: nearly all actives have a fitted effect of over 35% in size
# Method in brief: as §1
# Potency is the fitted concentration of half-maximal effect.
Structure (SMILES),Potency [1],Potency [2],Potency [3],Potency [4],Potency [5],Potency [6],Potency [7],Potency [8],Potency [9],Potency [10],Potency [11],Potency [12],Potency [13],Potency [14],Potency [15],Potency [16],Potency [17],Potency [18],Potency [19]
O=C(Nc1ccncc1)C(=O)c1cn(Cc2ccc(Cl)cc2)c2ccccc12,0.0187 µM (active),0.0148 µM (active),0.0132 µM (active),0.0469 µM (active),0.0209 µM (active),0.148 µM (active),0.0209 µM (active),0.0074 µM (active),9.35 µM (active),14.8 µM (active),1.32 µM (active),0.118 µM (active),0.264 µM (active),,,,,,
C[C@]12COC(=O)C[C@@H]1CC[C@@H]1[C@H]2CC[C@@]2(C)[C@H]1CC[C@]2(C)O,inactive,inactive,,,,1.18 µM (active),inactive,,inactive,,inactive,inactive,inactive,inactive,inactive,inactive,,,
CC(C)(C)[C@]1(O)C[C@@H]2OC(=O)C[C@@]23C(=O)O[C@@H]2OC(=O)[C@H](O)C213 (stereo not given in full),inactive,inactive,,inactive,inactive,inactive,,,,,inactive,inactive,inactive,,,,inactive,,
C[C@@H]1[C@H](O)[C@@H](C)C=CC=CCCC=CC=CC=CC=C[C@H](O[C@H]2O[C@@H](C)[C@H](O)[C@@H](N)[C@@H]2O)CC2O[C@](O)(C[C@@H](O)[C@H](O)CC[C@@H](O)C[C@@H](O)C[C@@H](O)CC(=O)O[C@H]1C)C[C@H](O)[C@H]2C(=O)O,inactive,inactive,,inactive,inactive,,inactive,,inactive,,inactive,inactive,inactive,inactive,,,inactive,inactive,
Cc1nc(-c2ccc(-c3ccc(C(=O)N4CCc5cc6c(cc54)C4(CCN(C)CC4)CO6)cc3)c(C)c2)no1,inactive,inactive,,,inactive,inactive,,,,,inactive,,inactive,,inactive,inactive,,,
COC1=CC(C)=C[C@@H](C)[C@@H](O)[C@@H](C)CC(C)=CC=C[C@H](OC)[C@H]([C@@H](C)[C@@H](O)[C@H](C)[C@@]2(O)C[C@@H](O)[C@H](C)[C@@H](C(C)C)O2)OC1=O,0.0093 µM (active),0.0053 µM (active),,0.0083 µM (active),,,,,0.0033 µM (active),10.5 µM (active),,0.0037 µM (active),1.48 µM (active),,,0.001 µM (active),0.0042 µM (active),,
CO[C@H]1CCC(O[C@H]2C[C@H]([C@]3(C)CC[C@]4(C[C@H](O)[C@@H](C)[C@@H]([C@@H](C)C=C(C)C(=O)[C@H](C)C[C@H](C)C(=O)O)O4)O3)O[C@]3(O[C@@H]([C@H]4O[C@@](O)(CO)[C@H](C)C[C@H]4C)C[C@H]3C)[C@H]2C)O[C@H]1C (stereo not given in full),0.187 µM (active),0.526 µM (active),0.526 µM (active),1.48 µM (active),,0.0833 µM (active),,,0.372 µM (active),1.66 µM (active),0.833 µM (active),5.26 µM (active),0.296 µM (active),0.526 µM (active),0.662 µM (active),0.235 µM (active),0.296 µM (active),,
COc1ccc2c(c[n+](C)c3c4cc5c(cc4ccc23)OCO5)c1OC,5.9 µM (active),7.43 µM (active),,7.43 µM (active),6.62 µM (active),3.72 µM (active),4.69 µM (active),,3.72 µM (active),6.62 µM (active),7.43 µM (active),7.43 µM (active),4.69 µM (active),2.64 µM (active),,,3.32 µM (active),4.18 µM (active),
c1ccc2c(CN3CCNCC3)cccc2c1,inactive,inactive,inactive,inactive,inactive,inactive,inactive,,inactive,,inactive,inactive,inactive,,inactive,,inactive,,
CCOC(=O)c1cncn1[C@H](C)c1ccccc1,inactive,inactive,inactive,inactive,inactive,5.26 µM (active),,,inactive,7.43 µM (active),inactive,inactive,,,,,,,
COC[C@H]1OC(=O)c2coc3c2[C@@]1(C)C1=C(C3=O)[C@@H]2CC[C@H](O)[C@@]2(C)C[C@@H]1OC(C)=O,5.9 µM (active),,1.18 µM (active),0.264 µM (active),4.69 µM (active),3.32 µM (active),6.62 µM (active),,3.32 µM (active),1.05 µM (active),0.209 µM (active),,2.35 µM (active),3.32 µM (active),,5.26 µM (active),,,
c1ccc(CCCN2CCN(CCOC(c3ccccc3)c3ccccc3)CC2)cc1,inactive,20.9 µM (active),,10.5 µM (active),inactive,20.9 µM (active),inactive,,26.4 µM (active),18.7 µM (active),23.5 µM (active),23.5 µM (active),,20.9 µM (active),26.4 µM (active),13.2 µM (active),20.9 µM (active),,
CN(C)NC(=O)CCC(=O)O,inactive,inactive,,inactive,inactive,7.43 µM (active),inactive,,inactive,inactive,inactive,inactive,,,inactive,,,,
CCN1C[C@]2(OC(=O)c3ccccc3NC(C)=O)CC[C@H](OC)[C@@]34[C@H]5CC6[C@@H](OC)C[C@](O)(C(C[C@@H]23)[C@@H]14)[C@@]5(O)[C@@H]6OC,inactive,inactive,inactive,inactive,,,inactive,,inactive,,inactive,,inactive,,inactive,,,,
CC(=Cc1csc(C)n1)[C@@H]1C[C@H]2O[C@@H]2CCC[C@H](C)[C@@H](O)[C@@H](C)C(=O)C(C)(C)[C@@H](O)CC(=O)O1,0.001 µM (active),inactive,,inactive,,inactive,,,inactive,,inactive,inactive,inactive,0.264 µM (active),inactive,,,,
COc1ccc(C(=O)c2c(C)n(CCN3CCOCC3)c3cc(I)ccc23)cc1,18.7 µM (active),13.2 µM (active),8.33 µM (active),18.7 µM (active),13.2 µM (active),23.5 µM (active),20.9 µM (active),,,,,,inactive,,,5.26 µM (active),,11.8 µM (active),
O=C(O)CNC(=O)c1c(O)c2ccccc2n(Cc2ccccc2)c1=O,inactive,inactive,,inactive,inactive,inactive,inactive,,inactive,,inactive,inactive,,,inactive,,inactive,,
CC(O)=C(C#N)C(=O)Nc1cc(Br)ccc1Br,inactive,inactive,,,,20.9 µM (active),5.9 µM (active),,18.7 µM (active),16.6 µM (active),inactive,inactive,20.9 µM (active),,0.935 µM (active),6.62 µM (active),,,
CC(=O)O[C@@]12CO[C@H]1C[C@H](O)[C@@]1(C)C(=O)[C@H](O)C3=C(C)[C@@H](O)C[C@@](O)([C@@H](OC(=O)c4ccccc4)[C@@H]21)C3(C)C,1.18 µM (active),1.05 µM (active),1.48 µM (active),,,1.48 µM (active),,,inactive,,,,10.5 µM (active),,,,2.96 µM (active),,
C[C@]12CCC(=O)C(O)=C1CC[C@@H]1[C@H]3CCC(=O)[C@@]3(C)CC[C@@H]12,inactive,inactive,,,inactive,20.9 µM (active),inactive,,inactive,2.35 µM (active),inactive,inactive,,,,,,,
CN[C@@H]1Cc2cccc3[nH]c(=O)n(c23)C1,inactive,inactive,inactive,inactive,inactive,,,,inactive,5.26 µM (active),inactive,inactive,,inactive,,,,,
CC(N[C@H]1C[C@H]1c1ccccc1)c1ccc2c(c1)OCCO2 (stereo not given in full),inactive,inactive,,inactive,inactive,1.87 µM (active),inactive,,5.26 µM (active),,inactive,inactive,,,inactive,0.001 µM (active),,,
CC1(N2CCC(n3c([C@@H]4CCCNC4)nc4ccccc43)CC2)CCCCCCC1,16.6 µM (active),,,18.7 µM (active),14.8 µM (active),20.9 µM (active),7.43 µM (active),,,,11.8 µM (active),20.9 µM (active),4.69 µM (active),,,,,,6.62 µM (active)
Cc1[nH]nc2ccc(-c3cncc(OC[C@@H](N)Cc4c[nH]c5ccccc45)c3)cc12,inactive,1.48 µM (active),0.372 µM (active),2.35 µM (active),inactive,2.64 µM (active),inactive,,1.18 µM (active),1.18 µM (active),1.05 µM (active),1.87 µM (active),0.833 µM (active),0.264 µM (active),0.935 µM (active),1.18 µM (active),0.264 µM (active),,
C[C@]12CC[C@H]3[C@@H](CCC4=CC(=O)CC[C@@]43C)[C@H]1CC[C@H]2OC(=O)CCC1CCCC1,inactive,,,inactive,inactive,,inactive,,,23.5 µM (active),,inactive,,,,,,,
O=C(Oc1ccc([N+](=O)[O-])cc1)N1CCN(Cc2cccc(Oc3ccccc3)c2)CC1,,inactive,,,inactive,,,,,,,,11.8 µM (active),,,,inactive,,
O=C(Oc1ccc([N+](=O)[O-])cc1)N1CCC(C(O)(c2ccc3c(c2)OCO3)c2ccc3c(c2)OCO3)CC1,,8.33 µM (active),10.5 µM (active),,inactive,inactive,,,inactive,,,inactive,,,,,inactive,,
